Data taken from PubChem BioAssay (NCATS).
“And” between values parts separate entries of the source, which are not always exact repeats. Equal values may be shown once. Records with an inconclusive call do not appear. The source made the active and inactive calls. Calls come from the whole dose curve; as a rule, active = well fitted inhibition curve with a large enough effect; inconclusive = small, poorly fitted or top-dose-only effect; inactive = flat fitted curve, though single readings scatter.

The compounds below were run on CRL-7250 (assay: Cytotoxic Profiling of Annotated Libraries Using Quantitative High-Throughput Screening (AID 1296008; note: nearly all actives have a fitted effect of over 60% in size)). Conditions: Five cell lines viability, CellTiter-Glo ATP luminescence, 48-72 h; max response: hits give low values.
Procedure, shortened: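 Cytotoxicity was measured as CellTiter-Glo ATP luminescence, read after 10 min at room temperature. Compound treatment of the cells lasted 48 or 72 hr at 37 degrees Celsius in a qHTS format.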
% is set by controls: 0 for no effect and ±100 for the full control effect; potency is the fitted concentration of half-maximal effect.

Question: For CCN1CCN(CC(=O)Nc2ccc(-c3cccc4c(=O)cc(N5CCOCC5)oc34)c3sc4ccccc4c23)CC1, which Potency is on record?
Answer: 2.35 µM (active)

Question: How did the Potency turn out when Nc1cccc(-c2cc3c(Oc4cccc(O)c4)ncnc3[nH]2)c1 was run?
Answer: 14.8 µM (active)

Question: Which Potency does the source give for COc1cc(C(=O)N2CCC(N3CCN(C)CC3)CC2)ccc1Nc1ncc2c(n1)N(C)c1ccccc1C(=O)N2C here?
Answer: 3.66 µM (active)

Question: With COC(=O)C[C@](O)(CCCC(C)(C)O)C(=O)O[C@@H]1C(OC)=C[C@]23CCCN2CCc2cc4c(cc2[C@H]13)OCO4 as the compound, how does the max response read?
Answer: 3.78% (inactive)

Question: CC(C)C[C@H](NC(=O)CNC(=O)c1cc(Cl)ccc1Cl)B(O)O was tested. Which Potency did it give?
Answer: 1.48 µM (active)

Question: How did the max response turn out when NC(=O)c1cccc2cn(-c3ccc([C@@H]4CCCNC4)cc3)nc12 was run?
Answer: -21.5% (inactive) and 4.62% (inactive)

Question: How did the max response turn out when Nc1ccc(C(=O)c2cc3c(ccc4ccccc43)[nH]2)cc1 was run?
Answer: -31% (inactive)

Question: For C[C@@]12O[C@@H](C[C@]1(O)CO)n1c3ccccc3c3c4c(c5c6ccccc6n2c5c31)CNC4=O, which Potency is on record?
Answer: 0.0833 µM (active)

Question: Cc1cnc(Nc2ccc(F)cc2Cl)nc1-c1c[nH]c(C(=O)N[C@H](CO)c2cccc(Cl)c2)c1 was tested. Which Potency did it give?
Answer: 18.7 µM (active) and 20.6 µM (active)

Question: How did the max response turn out when CN1CCN(c2cc(C(=O)Nc3ccc4c(c3)-c3c(c(C(N)=O)nn3-c3ccc(F)cc3)CC4)c(Cl)cn2)CC1 was run?
Answer: -32.2% (inactive)

Question: Which Potency does the source give for O=C(Nc1ncc(-c2cc(C(F)F)nn2-c2c(Cl)cccc2Cl)s1)C1CC1 here?
Answer: 1.48 µM (active) and 3.66 µM (active)

Question: For Cc1ccc(S(=O)(=O)Nc2cc(Cl)ccc2C(=O)Nc2nc(-c3ccccc3)cs2)cc1, which max response is on record?
Answer: 3.55% (inactive)

Question: For CN[C@H]1CCc2cc(OC)c(OC)c(OC)c2-c2ccc(OC)c(=O)cc21, which Potency is on record?
Answer: 0.0148 µM (active)

Question: Which Potency does the source give for COc1cc(C)c(Sc2cnc(NC(=O)c3ccc(CNC(C)C(C)C)cc3)s2)cc1C(=O)N1CCN(C(C)=O)CC1 (centres undefined) here?
Answer: 23.5 µM (active)

Question: C[C@@H]1CN(CC(=O)Nc2ccc3c(c2)Cc2cccc(-c4cc(=O)cc(N5CCOCC5)o4)c2S3)C[C@H](C)O1 was tested. Which max response did it give?
Answer: -2.3% (inactive)

Question: For c1cc(-c2cnn3cc(-c4ccc(OCCN5CCCCC5)cc4)cnc23)ccn1, which Potency is on record?
Answer: 6.62 µM (active)

Question: How did the Potency turn out when COc1c(OCCCN2CCOCC2)ccc2c3n(c(=NC(=O)c4cnc(N)nc4)nc12)CCN3 was run?
Answer: 2.29 µM (active)

Question: O=c1[nH]c(=O)n(C2CCCO2)cc1F (centres undefined) was tested. Which outcome did it give?
Answer: inactive

Question: For CN1CCC(CNc2ccc3ncc(-c4cccc(OC(F)(F)F)c4)n3n2)CC1, which Potency is on record?
Answer: 4.69 µM (active)

Question: Which Potency does the source give for CCC1=C[C@@H]2CN(C1)Cc1c([nH]c3ccccc13)[C@@](C(=O)OC)(c1cc3c(cc1OC)N(C)[C@@H]1[C@@](O)(C(=O)OC)[C@H](OC(C)=O)[C@]4(CC)C=CCN5CC[C@]31[C@@H]54)C2 here?
Answer: 0.0469 µM (active)

Question: For CCN(CC)CCNC(=O)c1ccc2nc(-c3ccccc3)c(-c3ccc(CN4CCC(n5c(=O)[nH]c6ccccc65)CC4)cc3)nc2c1, which Potency is on record?
Answer: 9.35 µM (active)

Question: CC(C)=CCCC(C)=CCCC(C)=CCSc1ccccc1C(=O)O was tested. Which Potency did it give?
Answer: 0.148 µM (active)

Question: How did the Potency turn out when CCN(CC)CCCCNc1ncc2cc(-c3cc(OC)cc(OC)c3)c(NC(=O)NC(C)(C)C)nc2n1 was run?
Answer: 0.264 µM (active)

Question: With COC(=O)[C@]12CCC(C)(C)C[C@@H]1[C@@H]1C(=O)C=C3[C@@]4(C)C=C(C#N)C(=O)C(C)(C)[C@@H]4CC[C@@]3(C)[C@]1(C)CC2 as the compound, how does the Potency read?
Answer: 4.69 µM (active)

Question: Which Potency does the source give for Cc1ccc(-c2ncn(-c3ccc(Nc4nccc(-c5cccc(N6CCOCC6)c5)n4)cc3)n2)cn1 here?
Answer: 0.118 µM (active)

Question: How did the Potency turn out when N#CCNC(=O)c1ccc(-c2ccnc(Nc3ccc(N4CCOCC4)cc3)n2)cc1 was run?
Answer: 7.43 µM (active) and 6.51 µM (active)

Question: For CC(C)c1cc(-c2n[nH]c(=O)n2-c2ccc3c(ccn3C)c2)c(O)cc1O, which Potency is on record?
Answer: 148 nM (active) and 103 nM (active)

Question: With O=C(O)c1ccc2c(c1)nc(Nc1cccc(Cl)c1)c1ccncc12 as the compound, how does the Potency read?
Answer: 14.6 µM (active)

Question: With Cc1c(CN2CCN(S(C)(=O)=O)CC2)sc2c(N3CCOCC3)nc(-c3cnc(N)nc3)nc12 as the compound, how does the Potency read?
Answer: 166 nM (active) and 259 nM (active)

Question: How did the Potency turn out when Cc1cc(N2CCOCC2)cc2[nH]c(-c3c(NC[C@@H](O)c4cccc(Cl)c4)cc[nH]c3=O)nc12 was run?
Answer: 11.8 µM (active)

Question: Which Potency does the source give for Cc1cn2c(-c3cn[nH]c3)cnc2c(Nc2ccc(C(=O)N3CCNCC3)cc2F)n1 here?
Answer: 6.51 µM (active)

Question: With OCc1ccc(-c2ccc(-c3ccc(CO)s3)o2)s1 as the compound, how does the max response read?
Answer: -8.37% (inactive)

Question: For Cc1nc2cnc3ccc(C#Cc4cccnc4)cc3c2n1-c1ccc(C(C)(C)C#N)cc1, which Potency is on record?
Answer: 0.0469 µM (active)

Question: COc1cc2c(NC3CCN(C(C)C)CC3)nc(C3CCCCC3)nc2cc1OCCCN1CCCC1 was tested. Which Potency did it give?
Answer: 8.33 µM (active) and 4.11 µM (active)

Question: Which Potency does the source give for O=C(NC1CCNCC1)c1[nH]ncc1NC(=O)c1c(Cl)cccc1Cl here?
Answer: 0.332 µM (active)

Question: With Cc1cccc(C=NNc2cc(N3CCOCC3)nc(OCCc3ccccn3)n2)c1 as the compound, how does the max response read?
Answer: -4.72% (inactive)

Question: For COc1cccc2c(NCc3ccccc3)nc(-n3c(N)nc4ccccc43)nc12, which Potency is on record?
Answer: 8.33 µM (active)

Question: Which Potency does the source give for Cc1cc(C(=O)N2CCN(c3cccc(Cl)c3)CC2)n(-c2ccccc2)n1 here?
Answer: 4.69 µM (active) and 5.8 µM (active)

Question: Which Potency does the source give for CN(C)CCCN=c1c2ccccc2n(C)c2[nH]c(=O)n(C)c(=O)c12 here?
Answer: 11.8 µM (active)
